Shown are actives, neighbours in structure and some others; about 19% of the full set was active somewhere.
TDP1 cell CPT: qHTS for Inhibitors of human tyrosyl-DNA phosphodiesterase 1 (TDP1): qHTS in cells in presence of CPT; chicken DT40 Tdp1-/-;hTDP1 cells + 20 nM CPT, ATP luminescence, 48 h; Potency, µM (highest dose often 46.2 µM), without a hit: top-dose activity change, negative = growth inhibition, actives largely listed as inhibitors; AID 686979, 2013; 420,000 compounds, 12% hits; note: potency is the fitted concentration of half-maximal effect; nearly all actives have a fitted effect of over 55% in size
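Cell growth measured by CellTiter-Glo luminescence after a minimum 48 h, 37 C compound exposure with 20 nM CPT in Tdp1-knockout DT40 cells stably expressing hTDP1, seeded 400/well; qHTS titration format.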
IL1B secr inh: qHTS for Inhibitors of Inflammasome Signaling: IL-1-beta AlphaLISA Primary Screen. activity change, % at 57.5 µM. 360,000 compounds, 4.7% hits. THP-1 LPS/ATP IL-1B secretion, AlphaLISA, 16 h; active compounds read low; in the data active = activity change below about -50%; inconclusive = mostly about -30% to -49%
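THP-1 cells pretreated 1 hr with compounds (up to 57.5 uM final), then stimulated with LPS (250 ng/mL final) plus ATP (1.25 mM final); secreted IL-1B measured by AlphaLISA after 16 hr, decreased signal indicating inhibition.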
TDP1 cell noCPT: qHTS for Inhibitors of human tyrosyl-DNA phosphodiesterase 1 (TDP1): qHTS in cells in absence of CPT; DT40 Tdp1-/- hTDP1 cells, no CPT, ATP luminescence, 48 h; Potency, µM (titrated, usually from 46.2 µM), inactives show at the highest dose activity change, negative = growth inhibition, usual class: inhibitors; 420,000 compounds, 15% hits; AID 686978, 2013; note: potency is the fitted concentration of half-maximal effect; nearly all actives have a fitted effect of over 55% in size
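Luminescent ATP content (CellTiter-Glo) served as the growth readout. Knockout chicken DT40 cells expressing human TDP1 were exposed to compounds without camptothecin for a minimum 48 hr at 37 °C.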
Giardia kill: Small Molecules that selectively kill Giardia lamblia: qHTS. 340,000 compounds, 0.15% hits. activity change, % at 7.66 µM, hits read low. Giardia lamblia trophozoite viability; in the data active = activity change below about -80%; inconclusive = between about -30% and that limit;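 note: parasites exposed to compound for two days anaerobically before the ATP read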
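Giardia trophozoites, 100 cells per well, were exposed to compounds for 48 hrs at 37 deg C under anaerobic conditions; viability was then read as ATP content by bioluminescence after 15-30 min at room temperature.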
ELG1 DNA repair: qHTS screen for small molecules that inhibit ELG1-dependent DNA repair in human embryonic kidney (HEK293T) cells expressing luciferase-tagged ELG1 | HEK293T ELG1-luciferase reporter, luminescence, 16 h; DNA damage induced by 5-fluorouridine | Potency, µM (highest dose often 46.1 µM), inactives show at the top dose activity change, negative = inhibition, usual class: inhibitors | 330,000 compounds, 2.3% hits | AID 504467, 2011; note: potency is the fitted concentration of half-maximal effect; nearly all actives have a fitted effect of over 55% in size
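5-Fluorouridine DNA damage + compound/DMSO, 2,000 cells/well, 16 h, 37 °C/5% CO2. ONE-Glo, 30 min RT, luminescence. Readout = decrease in reporter signal.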
TDP1 inh: qHTS Assay for Inhibitors of Tyrosyl-DNA Phosphodiesterase (TDP1); recombinant TDP1, AlphaScreen DNA substrate cleavage; Potency, µM (titrated, usually from 130 µM), for inactives: at the top dose activity change, negative = inhibition, usual class: inhibitors; 350,000 compounds, 0.28% hits; AID 485290, 2010; note: potency is the fitted concentration of half-maximal effect; nearly all actives have a fitted effect of over 40% in size
Target sequence (Q9NUW8 whole entry, looked up): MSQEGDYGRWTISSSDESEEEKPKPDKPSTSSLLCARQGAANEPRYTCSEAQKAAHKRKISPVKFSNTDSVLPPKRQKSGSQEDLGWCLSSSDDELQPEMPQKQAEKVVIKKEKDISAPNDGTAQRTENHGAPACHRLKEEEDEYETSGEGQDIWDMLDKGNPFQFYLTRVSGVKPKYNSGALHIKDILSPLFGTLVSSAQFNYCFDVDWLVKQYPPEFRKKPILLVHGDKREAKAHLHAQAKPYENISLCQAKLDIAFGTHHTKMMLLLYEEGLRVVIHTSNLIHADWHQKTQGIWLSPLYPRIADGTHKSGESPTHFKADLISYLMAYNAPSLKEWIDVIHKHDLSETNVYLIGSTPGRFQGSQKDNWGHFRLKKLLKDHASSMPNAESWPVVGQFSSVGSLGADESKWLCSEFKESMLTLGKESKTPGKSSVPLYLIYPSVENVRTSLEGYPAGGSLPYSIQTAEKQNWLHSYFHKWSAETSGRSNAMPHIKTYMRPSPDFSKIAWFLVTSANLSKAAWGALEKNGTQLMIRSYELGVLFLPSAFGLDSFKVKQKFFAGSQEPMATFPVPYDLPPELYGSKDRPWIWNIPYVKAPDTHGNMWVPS
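Recombinant human Tdp1 (E. coli-expressed, 1 nM final) preincubated with compounds 15 min at room temperature, then 5'-biotin/3'-phosphotyrosine-FITC DNA substrate (15 nM final) added for 5 min. AlphaScreen beads (10 ug/ml final) added 10 min; cleavage lowers signal.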
* marks the source's active call; other numbers are inactive results; [ ] = another dose, or the depositor's remark. Unless noted, calls come from the whole dose curve; as a rule, active = well fitted curve in the direction sought with a large enough effect; inconclusive = small, poorly fitted or top-dose-only effect, or another doubt; inactive = no such curve, though single readings can be large; an effect the other way counts as inactive or inconclusive. % is set by controls: 0 for no effect and ±100 for the full control effect.

For CCc1ccccc1N=C1S/C(=C/c2ccccc2OCC(=O)N2CCOCC2)C(=O)N1C the results were TDP1 cell CPT inconclusive, IL1B secr inh -72*, TDP1 cell noCPT inconclusive, Giardia kill 12, ELG1 DNA repair inconclusive and TDP1 inh 7%.
COc1ccc(-c2csc3ncn(-c4ccccc4OC)c(=O)c23)cc1OC was read as TDP1 cell CPT inconclusive, IL1B secr inh -13, TDP1 cell noCPT 23µM*, Giardia kill 14, ELG1 DNA repair inconclusive and TDP1 inh 5%.
`COc1ccc(-c2ccc(C(=O)NCc3ccccc3)c3occc23)c(C)c1` gave TDP1 cell CPT 23µM*, IL1B secr inh inconclusive and TDP1 cell noCPT inconclusive.
For COc1cccc(Nc2nc(C(N)Cc3ccccc3)cs2)n1 (stereo unspecified) the results were TDP1 cell CPT 13µM*, IL1B secr inh inconclusive and TDP1 cell noCPT 16µM*.
O=C(Nc1nnc(-c2cc(Cl)ccc2Cl)o1)c1ccco1 was read as TDP1 cell CPT inconclusive, IL1B secr inh 7, TDP1 cell noCPT 16µM*, Giardia kill -11 and ELG1 DNA repair inconclusive.
For CCCCN(C)S(=O)(=O)c1ccc(C(=O)Nc2nnc(C3=COCCO3)o2)cc1 the results were TDP1 cell CPT inconclusive, IL1B secr inh 9, TDP1 cell noCPT inconclusive, Giardia kill -4, ELG1 DNA repair 15µM* and TDP1 inh 9%.
For CCN=C1S/C(=C\c2ccc(N3CCOCC3)cc2C)C(=O)N1CC the results were TDP1 cell CPT 2.9µM*, IL1B secr inh 10, TDP1 cell noCPT 2.3µM*, Giardia kill -23, ELG1 DNA repair 5.8µM* and TDP1 inh 0%.
For CCc1ccc2c(c1)C1(C(=O)N2)N2CCCC2C(C(=O)c2ccc3ccccc3c2)C12C(=O)Nc1ccccc12 (stereo unspecified) the results were TDP1 cell CPT inconclusive, IL1B secr inh -99*, TDP1 cell noCPT inconclusive, Giardia kill 7, ELG1 DNA repair inconclusive and TDP1 inh 1%.
For CCCc1nc2ccc(C(=O)OC)cn2c1Cc1cccc(F)c1 the results were TDP1 cell CPT inconclusive, IL1B secr inh 17 and TDP1 cell noCPT inconclusive.
For O=C(C[n+]1cc(-c2ccccc2)n2c1CCC2)Nc1nc(-c2ccc(F)cc2)cs1 the results were TDP1 cell CPT inconclusive, IL1B secr inh 0, TDP1 cell noCPT 16µM*, Giardia kill -1, ELG1 DNA repair 1% and TDP1 inh 5%.
For COCCn1c(=O)c(-c2ccc(Cl)cc2)nc2cnc(N3CCOCC3)nc21 the results were TDP1 cell CPT 1% and TDP1 cell noCPT 4%.
`COC(=O)c1c(-c2ccc(Cl)cc2)noc1N1CCN(c2ccc(OC)cc2)CC1` gave TDP1 cell CPT 23µM*, TDP1 cell noCPT 26µM* and TDP1 inh 0%.
`CC(=O)N1CCOc2ccc(S(=O)(=O)N3CCC(C(=O)NCc4ccccc4)CC3)cc21` gave TDP1 cell CPT -22%, IL1B secr inh 8, TDP1 cell noCPT 1%, Giardia kill -2, ELG1 DNA repair 13% and TDP1 inh -7%.
`COc1cc(/C=C/C(=O)Nc2ccc(S(=O)(=O)Nc3onc(C)c3C)cc2)cc(OC)c1OC` gave TDP1 cell CPT 9%, IL1B secr inh -12, TDP1 cell noCPT -2% and Giardia kill 2.
Screening O=C(Nc1ccccc1C(=O)OCc1cc(=O)n2ccsc2n1)c1cccc(F)c1 returned TDP1 cell CPT 18µM*, TDP1 cell noCPT 12µM* and TDP1 inh -1%.
Screening CCC(C)NC(=O)Cn1c(=O)n(-c2ccc(C)c(C)c2)c(=O)c2c(C)c(C(=O)N(CC)CC)sc21 (stereo unspecified) returned TDP1 cell CPT -24%, TDP1 cell noCPT 7% and TDP1 inh 0%.
For CC(C)(C)c1ccc(N/N=C(\C#N)S(=O)(=O)C(C)(C)C)cc1 the results were TDP1 cell CPT 4.6µM*, IL1B secr inh inconclusive, TDP1 cell noCPT inconclusive, Giardia kill 4, ELG1 DNA repair inconclusive and TDP1 inh 2%.
For Cc1nnc(C)c2c(C)n(C(C)c3ccccc3)c(C)c12 (stereo unspecified) the results were TDP1 cell CPT 16µM*, IL1B secr inh -12, TDP1 cell noCPT 12µM*, Giardia kill 12, ELG1 DNA repair -18% and TDP1 inh 6%.
For c1ccc(-c2csc3ncnc(NCCN4CCOCC4)c23)cc1 the results were TDP1 cell CPT 12µM*, IL1B secr inh -11, TDP1 cell noCPT 9.2µM*, Giardia kill -8, ELG1 DNA repair 16µM* and TDP1 inh 1%.
For O=C(Nc1ccccc1)c1ccc(=O)n(Cc2ccc(F)c(F)c2)c1 the results were TDP1 cell CPT -17%, IL1B secr inh 12, TDP1 cell noCPT -28%, Giardia kill -12, ELG1 DNA repair -1% and TDP1 inh 6%.
Screening O=C(Nc1ccccc1C(F)(F)F)Nc1c[nH]c(=O)[nH]c1=O returned TDP1 cell CPT -1%, TDP1 cell noCPT -4% and TDP1 inh 3%.
Screening CCc1ccc(-n2c(=O)c3c4c(sc3n(CC(=O)NCCCOC)c2=O)CCCC4)cc1 returned TDP1 cell CPT inconclusive, TDP1 cell noCPT inconclusive and TDP1 inh 5%.
For O=C(NCc1cccs1)c1ccc2sc(COCCO)nc2c1 the results were TDP1 cell CPT -5%, IL1B secr inh 6 and TDP1 cell noCPT -20%.
For Cc1cccc(N/N=C(\C#N)S(=O)(=O)C(C)(C)C)c1 the results were TDP1 cell CPT 4%, IL1B secr inh 21, TDP1 cell noCPT inconclusive, Giardia kill -11, ELG1 DNA repair inconclusive and TDP1 inh 5%.
`COc1ccc(N2C(=O)CCC(C(=O)N3CCN(c4ccccn4)CC3)C2c2ccc(F)cc2)cc1` (stereo unspecified) gave TDP1 cell CPT -4%, IL1B secr inh 4, TDP1 cell noCPT inconclusive, Giardia kill -3, ELG1 DNA repair 5% and TDP1 inh 6%.
Screening COC(=O)c1cc(NC(=O)CN(c2cccc(OC)c2)S(=O)(=O)c2ccccc2)ccc1Cl returned TDP1 cell CPT inconclusive, IL1B secr inh 10, TDP1 cell noCPT 16µM*, Giardia kill -4, ELG1 DNA repair inconclusive and TDP1 inh 3%.

Screens: PubChem BioAssay, National Center for Advancing Translational Sciences (NCATS)
